Screening data deposited in PubChem by National Center for Advancing Translational Sciences (NCATS).
D1 ag: activates the human D1 dopamine receptor. P21728. HEK293 T-REx D1 cells, calcium flux, agonist mode. activation, % at 2 µM. 360,000 compounds, 1% hits
Target sequence (P21728 whole entry, looked up): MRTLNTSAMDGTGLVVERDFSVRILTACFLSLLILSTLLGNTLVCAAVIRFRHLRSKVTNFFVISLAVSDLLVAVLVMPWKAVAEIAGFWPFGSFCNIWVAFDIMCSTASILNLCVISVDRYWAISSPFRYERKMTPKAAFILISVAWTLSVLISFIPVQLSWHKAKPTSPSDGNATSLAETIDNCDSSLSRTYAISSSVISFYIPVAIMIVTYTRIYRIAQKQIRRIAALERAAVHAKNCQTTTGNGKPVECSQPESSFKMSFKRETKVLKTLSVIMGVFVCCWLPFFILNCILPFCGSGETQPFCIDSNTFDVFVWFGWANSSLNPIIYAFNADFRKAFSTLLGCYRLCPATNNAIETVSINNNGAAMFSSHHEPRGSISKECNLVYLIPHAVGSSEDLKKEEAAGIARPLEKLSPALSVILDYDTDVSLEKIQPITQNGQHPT
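Tetracycline-induced HEK293 TREx D1 cells, force-coupled to calcium signalling, were dye-loaded with a no-wash calcium kit. Compound was pin-added after a 10 s baseline. Fluorescence was read kinetically at 1 cycle/s for 180 s, with calcium rises flagged as agonism.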
D1 potentiator: enhances dopamine response at the human D1 receptor; P21728; HEK293 TREx D1 cells, calcium flux, dopamine EC20 potentiation; potentiation, % at 10 µM; 360,000 compounds, 0.036% hits; AID 504651; in the data active = potentiation above about 30%
TRHR enhancer: TRH receptor (human) allosteric enhancement; enhancement, % at 2 µM; 360,000 compounds, 0.66% hits; P34981; TRHR cells, fluo-8 calcium fluorescence, EC20 TRH enhancement; in the data active = enhancement above about 30%
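TRHR-expressing cells loaded with fluo-8 calcium dye were read kinetically (ex 480/em 530) during compound addition, then stimulated with an EC20 of TRH (10 nM final). Enhancement of the Gq-mediated intracellular calcium response was scored.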
TRHR agonist: activates the human TRH receptor. P34981. TRHR cells, calcium flux fluo-8, FDSS agonist mode. activation, % at 2 µM. 360,000 compounds, 0.18% hits. AID 493084
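Steps: seed TRHR cells overnight; add fluo-8 no-wash Ca dye, RT 30 min–1.5 h; record 10 s baseline; pin-transfer compounds; monitor fluorescence 1 cycle/s for the agonist window. Calcium increases flag candidate agonists.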
LDHA block: LDHA (human) enzyme inhibition; P00338; purified LDHA, NADH/diaphorase-resazurin fluorescence; hits give low values; activity change, % (values are at about 110 or 230 µM); 480,000 compounds, 0.15% hits; in the data active = activity change below about -30%
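Resorufin fluorescence (ex540/em590), read at 0 and 20 min after diaphorase/resazurin addition, reports the NADH left after a 5 min room-temperature reaction of 2 nM human LDH5 with 0.06 mM NADH and 0.2 mM pyruvate.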
D1 antagonist: human D1 dopamine receptor antagonism. P21728. HEK293 TREx D1 cells, calcium flux, dopamine EC80; hits give low values. activity change, negative = inhibition, % at 10 µM. 360,000 compounds, 3.2% hits. AID 504652; in the data active = activity change below about -30%
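Compound effects on dopamine-evoked calcium signalling were measured in tetracycline-induced HEK293 Trex D1 cells. Dopamine at EC80 followed a 180 s compound pre-read, and fluorescence was tracked kinetically for 180 s more.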
Large screens that a line does not name were inactive; ! = not active in a repeat. Hits are enriched below; roughly 3.6% of the tested compounds scored in any of these assays. Cut-off read from the data, not from the text of the source, unless noted: active = activation above about 30%; inactive = the rest.

O=C(Oc1ccc(-c2ccccc2)cc1)N1CCOCC1	D1 antagonist -32
Cc1ccc(NC(=O)CCCNC(=O)c2ccc(Cl)cc2)c(O)c1	D1 antagonist -32
CCOC(=O)c1ccc(NC(=O)CC2COc3ccccc3O2)cc1 (stereo unspecified)	D1 antagonist -30
O/N=C/c1c(F)c(F)c(F)c(F)c1F	none (no result: D1 ag, D1 potentiator, TRHR enhancer, TRHR agonist, D1 antagonist)
O=C1c2ccccc2C(=O)N1CCCCSc1nnnn1-c1ccccc1	D1 ag 71, D1 antagonist -30
CC1CN(C(=O)Nc2ccc3snnc3c2)c2ccccc21 (stereo unspecified)	D1 antagonist -63
CC(=C/c1ccccc1)/C=N/n1c(C)n[nH]c1=S	TRHR enhancer 32.3
Cc1cc(OCC(=O)NC2CCCCC2)ccc1Cl	none
COCCn1cnc2c1c(=O)n(Cc1ccc(C(=O)OC)cc1)c(=O)n2Cc1ccccc1	none (no result: D1 ag, D1 potentiator, TRHR enhancer, TRHR agonist, D1 antagonist)
Cc1ccc(-n2cccc2/C=C2/C(=N)N3C(=NC2=O)SN=C3S(C)(=O)=O)cc1Cl	none
COc1cccc(CNC(=O)c2ccc(CS(=O)(=O)Cc3ccccc3C)o2)c1	none
CCCCC(C)n1[nH]c(=O)cc1N (stereo unspecified)	none
c1ccc2c(c1)OC(CCCN1CCCCC1)c1ccccc1S2 (stereo unspecified)	D1 antagonist -85
COc1ccc(CCN(C)CC(O)COc2c(C)ccc(C)c2C)cc1OC (stereo unspecified)	D1 ag 34
O=C(/C=C/c1ccccc1)Nc1ccc(CN2CCOCC2)cc1	none
CC1(C)OC(c2ccccc2)=C/C(=C/C=C(C#N)C#N)O1	none (no result: D1 ag, D1 potentiator, TRHR enhancer, TRHR agonist, D1 antagonist)
CCn1cc(/C=C/C(=O)Nc2c(C)nn(Cc3ccccc3)c2C)cn1	TRHR enhancer 34.6
CCN(Cc1ccccc1)C(=O)c1cccc(S(=O)(=O)N2CCN(c3ccc(F)cc3)CC2)c1	D1 antagonist -63
Cc1cc2c(s1)c1cnn(Cc3cccc(Cl)c3F)c(=O)c1n2C	none
C=CC[C@H]1CC(C)=C[C@H](CC=C)N1C(=O)c1cc(COc2ccccc2SC)on1	D1 ag 40
CC(=O)c1c(C)[nH]c(C(=O)C(C)Cl)c1C (stereo unspecified)	none (no result: D1 ag, D1 potentiator, TRHR enhancer, TRHR agonist, D1 antagonist)
CC(C)CCNC(=S)Nc1ccc(SC(F)F)cc1	none (no result: D1 ag, D1 potentiator, TRHR enhancer, TRHR agonist, D1 antagonist)
Cc1cccc(NCc2cccc3ccccc23)n1	D1 antagonist -91
O=C(Cc1ccccc1)NC1(O)C(=O)c2ccccc2C1=O	D1 antagonist -35
C=Cc1ncc(OC)c2c1[nH]c1ccccc12	D1 antagonist -55
Cc1cccc(OCCSc2nnc(-c3cccs3)o2)c1	D1 ag 44
CC(C)OCCCNC(=O)C(NS(=O)(=O)c1ccc2c(c1)c(=O)n(C)c(=O)n2C)c1ccccc1 (stereo unspecified)	D1 antagonist -44 (no result: LDHA block)
c1ccc(OCCCCN2CCCCC2)cc1	none
O=C(Nc1ccc(F)cc1)c1[nH]c2ccccc2c1Cl	none (no result: D1 ag, D1 potentiator, TRHR enhancer, TRHR agonist, D1 antagonist)
CC(C)CC1C(C#N)=C(N)SC(N)=C1C#N	D1 ag 38
Cc1cc(OCC(=O)N2CCN(c3ccc(F)cc3)CC2)c2c(C)cc(=O)oc2c1	D1 antagonist -33
Cc1cccc(C)c1OCCN1CCCC1	none
FC(F)(F)c1cccc(Cn2nnnc2-c2ccc(Cl)cc2)c1	D1 antagonist -39
CC1OC(OC2C(OC3C(O[C@H]4CC[C@]5(C)C6C=C[C@]78OC[C@@]9(CC[C@@H](C)[C@H](C)C97)[C@H](O)C[C@@]8(C)[C@]6(C)CC[C@H]5C4(C)C)OC(C)C(O)C3O)OC(CO)C(O)C2O)C(O)C(O)C1O (stereo partly specified)	D1 ag 394, TRHR agonist 59 (no result: LDHA block)
CC1=C(c2ccc(C)cc2)S(=O)(=O)N(CC(=O)O)C1=O	none
COCCN(Cc1cc2cc3c(cc2nc1Cl)OCO3)C(=O)c1ccc(C)cc1	D1 ag 66
COC(=O)COc1cccc(/C=N/NC(=O)CCSc2ccccc2)c1	D1 antagonist -34
Cc1cc(C)nc(SCC(=O)c2ccc(O)c(O)c2)n1	none
CSc1ccc(C2c3c(oc4cc(C)cc(C)c4c3=O)C(=O)N2CCO)cc1 (stereo unspecified)	D1 antagonist -46
COc1ccc(-c2cc(CCCC(=O)NCCc3ccccc3)no2)cc1	none
COC(=O)c1cccc(NC2CC(=O)N(c3ccc(OC)c(OC)c3)C2=O)c1 (stereo unspecified)	D1 antagonist -33
C=CCc1ccc(OCC(O)CN2CCN(c3ccccc3)CC2)c(OC)c1 (stereo unspecified)	D1 antagonist -31
COc1ccc(C2Nc3ccccc3C(=O)N2Cc2ccccc2)cc1OC (stereo unspecified)	none (no result: D1 ag, D1 potentiator, TRHR enhancer, TRHR agonist, D1 antagonist)
Cc1ccc(NC(=O)COC(=O)c2ccc(CN3CCCC3=O)cc2)c(Cl)c1	D1 antagonist -44.5 (no result: D1 potentiator)
O=[N+]([O-])c1ccc(O)c(/C=N/NC(=S)Nc2ccc(Cl)cc2Cl)c1	D1 antagonist -40
O=[N+]([O-])c1ccc(N2CCSCC2)cc1	D1 antagonist -38
Cc1ccc(-c2nonc2NC(=O)c2ccccc2Br)cc1	none (no result: D1 ag, D1 potentiator, TRHR enhancer, TRHR agonist, D1 antagonist)
Cc1c(C(=O)OC2CCCC2)[nH]c2c1C(=O)CC(c1ccc(C(C)(C)C)cc1)C2 (stereo unspecified)	D1 antagonist -31
CC(C)(C)c1ccc(-n2nc(C(N)=O)c(O)cc2=O)cc1	none
CC1CCCCN1CC(=O)NC(=O)NCc1cccs1 (stereo unspecified)	none (no result: D1 ag, D1 potentiator, TRHR enhancer, TRHR agonist, D1 antagonist)
CCOc1ccc(-c2[nH]nc3c2C(c2c(F)cccc2Cl)C(C#N)=C(N)O3)c(OCC)c1 (stereo unspecified)	none (no result: D1 ag, D1 potentiator, TRHR enhancer, TRHR agonist, D1 antagonist)
O/N=C/c1ccc(OCc2ccccc2)c(Br)c1	D1 antagonist -33
CC1CCC(NC(=O)CSc2nnc(C(C)C)o2)CC1 (stereo unspecified)	none (no result: D1 ag, D1 potentiator, TRHR enhancer, TRHR agonist, D1 antagonist)
COc1cc(C(=O)NNC(=S)NC(=O)c2ccccc2C)cc(OC)c1OC	D1 ag 47
CCN(C(=O)CN1C(=O)CN(C)C1=O)c1cccc2ccccc12	none (no result: D1 ag, D1 potentiator, TRHR enhancer, TRHR agonist, D1 antagonist)
COc1ccc(N2C3=[N+](CC2(C)O)c2ccccc2CC3)cc1 (stereo unspecified)	D1 antagonist -89
COc1ccc(CCN(C)C(=O)CSc2nc3ncc(Cl)cc3[nH]2)cc1OC	D1 antagonist -67.0
CCCCCOc1ccc(C(=O)OCC(=O)Nc2cc(C)on2)cc1	TRHR enhancer 31
O=C(CCCOc1ccc(Cl)cc1Cl)N1CCc2ccccc2C1	D1 ag 33
CC(Sc1ccccc1Cl)C(=O)Nc1ccnn1C(C)C (stereo unspecified)	none (no result: D1 ag, D1 potentiator, TRHR enhancer, TRHR agonist, D1 antagonist)
CCCNc1nc(Nc2ccc(C)cc2)nc(N2CCCC2)n1	D1 antagonist -35
O=[N+]([O-])c1ccccc1NCCOc1ccccc1	D1 antagonist -44
Cc1ccc(C(=O)OCC(=O)NCC2COc3ccccc3O2)cc1 (stereo unspecified)	none
CC(=O)NC(NC(C)=O)c1ccccn1	none (no result: D1 ag, D1 potentiator, TRHR enhancer, TRHR agonist, D1 antagonist)
CCCCn1c2nc3ccccc3nc2c2c(=O)n(CCC)cnc21	none
O=C(CCNC(=O)c1ccc(Br)cc1)NCC1COc2ccccc2O1 (stereo unspecified)	D1 antagonist -41
